# Compounds without any hit were thinned out: in the full panel of roughly 79,000, 15% have a hit. A number with no mark means an inactive call. Active and inactive are the calls of the source. No stated cut-off is given here; in the data, active means growth inhibition above about 70%; inactive means the rest.
# Key:
# [1] = NCI Yeast Anticancer Drug Screen. Data for the rad52 strain (AID 147);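 further: 0% = growth of vehicle-treated control cultures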; settings: S. cerevisiae rad52 mutant growth inhibition, stronger effect = higher value
# In short: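 Screen used a yeast mutant impaired in DNA repair. After compound exposure, growth was measured. Values reflect inhibition compared with vehicle-treated cells.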
# [2] = NCI Yeast Anticancer Drug Screen. Data for the wt1 strain (AID 149);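 further: 0% = growth of vehicle-treated wt1 cultures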; settings: S. cerevisiae wt1 strain (SPY 50644) growth inhibition, stronger effect = higher value
# In short: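 The wt1 strain was treated with compounds, and growth was compared with vehicle-treated cultures to give inhibition.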
# [3] = NCI Yeast Anticancer Drug Screen. Data for the rad50EPP+ strain (AID 151);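 further: 0% = growth of vehicle-treated control cultures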; settings: S. cerevisiae rad50 mutant strain, stronger effect = higher value
# In short: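 Exposing the rad50EPP+ strain to each compound, growth was compared with vehicle-only cultures to give inhibition.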
# [4] = NCI Yeast Anticancer Drug Screen. Data for the mgt1 strain (AID 153); settings: S. cerevisiae mgt1 mutant growth inhibition, stronger effect = higher value
# In short: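 Genetically defined yeast (mgt1) treated with compound; inhibition of growth expressed against vehicle-treated controls.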
# [5] = NCI Yeast Anticancer Drug Screen. Data for the rad50 strain (AID 155);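 further: 0% = growth of vehicle-only cultures of the same strain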; settings: S. cerevisiae rad50 strain growth inhibition, stronger effect = higher value
# In short: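 Cells are treated with compound, grown, and their growth is then scored against vehicle-only cultures of the same repair-deficient yeast strain.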
# [6] = NCI Yeast Anticancer Drug Screen. Data for the mec2-1 strain (AID 157); settings: S. cerevisiae mec2-1 strain, stronger effect = higher value
# In short: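 Readout is yeast growth inhibition, normalised to vehicle-treated controls, in the mec2-1 strain exposed to compound.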
# [7] = NCI Yeast Anticancer Drug Screen. Data for the rad14 strain (AID 159);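 further: 0% = growth of vehicle-treated control cultures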; settings: S. cerevisiae rad14 strain growth inhibition, stronger effect = higher value
# In short: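 Readout: yeast growth inhibition, referenced to vehicle-only cultures. Strain bears a defined alteration in DNA damage repair.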
# [8] = NCI Yeast Anticancer Drug Screen. Data for the sgs1 mgt1 strain (AID 161);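 further: 0% = growth of cultures given vehicle only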; settings: S. cerevisiae sgs1 mgt1 strain, stronger effect = higher value
# In short: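 Growth of a repair-deficient yeast mutant was monitored after compound treatment and expressed as inhibition relative to vehicle-treated cultures.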
# [9] = NCI Yeast Anticancer Drug Screen. Data for the CLN2oe strain (AID 163);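 further: 0% = growth of vehicle-only control cultures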; settings: S. cerevisiae CLN2oe strain, stronger effect = higher value
# In short: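 Values reflect how much compound exposure reduced yeast growth, referenced to vehicle-exposed cells. Assay organism is a strain with a defined genetic change affecting cell-cycle control.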
# [10] = NCI Yeast Anticancer Drug Screen. Data for the cln2 rad14 strain (AID 165);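 further: 0% = growth equal to vehicle treated cultures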; settings: S. cerevisiae cln2 rad14 strain, stronger effect = higher value
# In short: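 Relative to vehicle controls, growth inhibition of compound-treated cln2 rad14 yeast was recorded.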
# [11] = NCI Yeast Anticancer Drug Screen. Data for the bub3 strain (AID 167); settings: S. cerevisiae bub3 mutant strain, stronger effect = higher value
# In short: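 Part of a panel of yeast mutants defective in DNA damage repair or cell cycle regulation. Each strain is grown with compound, and inhibition is calculated relative to solvent-treated cultures.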
# [12] = NCI Yeast Anticancer Drug Screen. Data for the wt2 strain (AID 169);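 further: 0% = growth of vehicle-treated yeast cultures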; settings: S. cerevisiae wt2 strain growth inhibition, stronger effect = higher value
# In short: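 Values express reduction in yeast growth under compound treatment, referenced to vehicle-treated cells.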
# [13] = NCI Yeast Anticancer Drug Screen. Data for the mlh1 strain (AID 171);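 further: 0% = growth of vehicle-treated control cultures of the same strain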; settings: S. cerevisiae mlh1 strain growth inhibition, stronger effect = higher value
# In short: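 Steps: expose the defined-mutant yeast strain to compound; expose a parallel culture to vehicle; measure growth; express compound effect as inhibition relative to the vehicle culture.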
# [14] = NCI Yeast Anticancer Drug Screen. Data for the sgs1 strain (AID 173);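 further: 0% = growth of vehicle-only control cultures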; settings: S. cerevisiae sgs1 mutant, stronger effect = higher value
# In short: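 Treat defined-mutant yeast with compound; measure growth; calculate inhibition relative to vehicle-treated cells.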
# [15] = NCI Yeast Anticancer Drug Screen. Data for the mlh1 rad18 strain (AID 175); settings: S. cerevisiae mlh1 rad18 strain growth inhibition, stronger effect = higher value
# In short: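 Test agents were incubated with a yeast strain of defined genotype (DNA damage repair defect). Inhibition of growth was derived by comparison with vehicle-exposed cultures.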
# [16] = NCI Yeast Anticancer Drug Screen. Data for the rad18 strain (AID 177); settings: S. cerevisiae rad18 mutant growth inhibition, stronger effect = higher value
# In short: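 A genetically defined yeast mutant impaired in DNA damage repair was treated with test compounds, then its growth was measured against cultures receiving vehicle alone.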
# [17] = at 5.0 µM (retest, dose inferred, filed as 0.5)
# [18] = at 50.0 µM (retest, dose inferred, filed as 5.0)
smiles,measurement,setting,value
N#C/C(=C/c1c(Cl)cccc1Cl)C(N)=O,growth inhibition,[1]; at 1.2 µM,0%
same,growth inhibition,[1]; at 3.7 µM,5%
same,growth inhibition,[1]; at 11.0 µM,13%
same,growth inhibition,[1]; at 33.0 µM,63%
same,growth inhibition,[1]; at 100.0 µM,96% (active)
same,growth inhibition,[2]; at 1.2 µM,13%
same,growth inhibition,[2]; at 3.7 µM,13%
same,growth inhibition,[2]; at 11.0 µM,10%
same,growth inhibition,[2]; at 33.0 µM,47%
same,growth inhibition,[2]; at 100.0 µM,96% (active)
same,growth inhibition,[3]; at 1.2 µM,-24%
same,growth inhibition,[3]; at 3.7 µM,-29%
same,growth inhibition,[3]; at 11.0 µM,-30%
same,growth inhibition,[3]; at 33.0 µM,-24%
same,growth inhibition,[3]; at 100.0 µM,57%
same,growth inhibition,[4]; at 1.2 µM,-4%
same,growth inhibition,[4]; at 3.7 µM,-15%
same,growth inhibition,[4]; at 11.0 µM,1%
same,growth inhibition,[4]; at 33.0 µM,63%
same,growth inhibition,[4]; at 100.0 µM,98% (active)
same,growth inhibition,[5]; at 1.2 µM,-10%
same,growth inhibition,[5]; at 3.7 µM,3%
same,growth inhibition,[5]; [17],47%
same,growth inhibition,[5]; at 11.0 µM,3%
same,growth inhibition,[5]; at 33.0 µM,69%
same,growth inhibition,[5]; at 50.0 µM,77.2% (active)
same,growth inhibition,[5]; at 100.0 µM,97% (active)
same,growth inhibition,[6]; at 1.2 µM,-26%
same,growth inhibition,[6]; at 3.7 µM,-8%
same,growth inhibition,[6]; [17],46%
same,growth inhibition,[6]; at 11.0 µM,-7%
same,growth inhibition,[6]; at 33.0 µM,58%
same,growth inhibition,[6]; at 50.0 µM,74.8% (active)
same,growth inhibition,[6]; at 100.0 µM,97% (active)
same,growth inhibition,[7]; at 1.2 µM,-3%
same,growth inhibition,[7]; at 3.7 µM,-15%
same,growth inhibition,[7]; at 11.0 µM,-1%
same,growth inhibition,[7]; at 33.0 µM,55%
same,growth inhibition,[7]; at 100.0 µM,97% (active)
same,growth inhibition,[8]; [17],-1%
same,growth inhibition,[9]; at 1.2 µM,9%
same,growth inhibition,[9]; at 3.7 µM,-2%
same,growth inhibition,[9]; at 11.0 µM,3%
same,growth inhibition,[9]; at 33.0 µM,18%
same,growth inhibition,[9]; at 100.0 µM,81% (active)
same,growth inhibition,[10]; [17],45%
same,growth inhibition,[11]; at 1.2 µM,-5%
same,growth inhibition,[11]; at 3.7 µM,4%
same,growth inhibition,[11]; [17],37%
same,growth inhibition,[11]; at 11.0 µM,14%
same,growth inhibition,[11]; at 33.0 µM,65%
same,growth inhibition,[11]; [18],96% (active)
same,growth inhibition,[11]; at 100.0 µM,97% (active)
same,growth inhibition,[12]; at 1.2 µM,-16%
same,growth inhibition,[12]; at 3.7 µM,-2%
same,growth inhibition,[12]; at 11.0 µM,-2%
same,growth inhibition,[12]; at 33.0 µM,58%
same,growth inhibition,[12]; at 100.0 µM,96% (active)
same,growth inhibition,[13]; at 1.2 µM,-16%
same,growth inhibition,[13]; at 3.7 µM,-15%
same,growth inhibition,[13]; at 11.0 µM,0%
same,growth inhibition,[13]; at 33.0 µM,71% (active)
same,growth inhibition,[13]; at 100.0 µM,97% (active)
same,growth inhibition,[14]; at 1.2 µM,15%
same,growth inhibition,[14]; at 3.7 µM,9%
same,growth inhibition,[14]; at 11.0 µM,21%
same,growth inhibition,[14]; at 33.0 µM,74% (active)
same,growth inhibition,[14]; at 100.0 µM,98% (active)
same,growth inhibition,[15]; [17],34%
same,growth inhibition,[15]; [18],76% (active)
same,growth inhibition,[15]; at 50.0 µM,61.7%
same,growth inhibition,[16]; at 1.2 µM,-19%
same,growth inhibition,[16]; at 3.7 µM,-11%
same,growth inhibition,[16]; at 11.0 µM,6%
same,growth inhibition,[16]; at 33.0 µM,81% (active)
same,growth inhibition,[16]; at 100.0 µM,97% (active)
S=C(S)NCC1CCC(CNC(=S)S)CC1 (stereo unspecified),growth inhibition,[1]; at 1.2 µM,-10%
same,growth inhibition,[1]; at 3.7 µM,-12%
same,growth inhibition,[1]; at 11.0 µM,-12%
same,growth inhibition,[1]; at 33.0 µM,20%
same,growth inhibition,[1]; at 100.0 µM,81% (active)
same,growth inhibition,[2]; at 1.2 µM,-11%
same,growth inhibition,[2]; at 3.7 µM,-5%
same,growth inhibition,[2]; at 11.0 µM,-5%
same,growth inhibition,[2]; at 33.0 µM,20%
same,growth inhibition,[2]; at 100.0 µM,77% (active)
same,growth inhibition,[3]; at 1.2 µM,-3%
same,growth inhibition,[3]; at 3.7 µM,3%
same,growth inhibition,[3]; at 11.0 µM,24%
same,growth inhibition,[3]; at 33.0 µM,41%
same,growth inhibition,[3]; at 100.0 µM,81% (active)
same,growth inhibition,[4]; at 1.2 µM,-8%
same,growth inhibition,[4]; at 3.7 µM,0%
same,growth inhibition,[4]; at 11.0 µM,5%
same,growth inhibition,[4]; at 33.0 µM,18%
same,growth inhibition,[4]; at 100.0 µM,89% (active)
same,growth inhibition,[5]; at 1.2 µM,8%
same,growth inhibition,[5]; at 3.7 µM,3%
same,growth inhibition,[5]; [17],31%
same,growth inhibition,[5]; at 11.0 µM,-4%
same,growth inhibition,[5]; at 33.0 µM,22%
same,growth inhibition,[5]; [18],98% (active)
same,growth inhibition,[5]; at 50.0 µM,67%
same,growth inhibition,[5]; at 100.0 µM,83% (active)
same,growth inhibition,[6]; at 1.2 µM,-9%
same,growth inhibition,[6]; at 3.7 µM,-2%
same,growth inhibition,[6]; [17],64%
same,growth inhibition,[6]; at 11.0 µM,5%
same,growth inhibition,[6]; at 33.0 µM,43%
same,growth inhibition,[6]; [18],98% (active)
same,growth inhibition,[6]; at 50.0 µM,59.1%
same,growth inhibition,[6]; at 100.0 µM,94% (active)
same,growth inhibition,[7]; at 1.2 µM,13%
same,growth inhibition,[7]; at 3.7 µM,19%
same,growth inhibition,[7]; at 11.0 µM,13%
same,growth inhibition,[7]; at 33.0 µM,27%
same,growth inhibition,[7]; at 100.0 µM,92% (active)
same,growth inhibition,[8]; [17],-13%
same,growth inhibition,[8]; [18],61%
same,growth inhibition,[9]; at 1.2 µM,0%
same,growth inhibition,[9]; at 3.7 µM,12%
same,growth inhibition,[9]; at 11.0 µM,13%
same,growth inhibition,[9]; at 33.0 µM,18%
same,growth inhibition,[9]; at 100.0 µM,70% (active)
same,growth inhibition,[10]; [17],-7%
same,growth inhibition,[10]; [18],46%
same,growth inhibition,[11]; at 1.2 µM,16%
same,growth inhibition,[11]; at 3.7 µM,-10%
same,growth inhibition,[11]; [17],19%
same,growth inhibition,[11]; at 11.0 µM,19%
same,growth inhibition,[11]; at 33.0 µM,63%
same,growth inhibition,[11]; [18],77% (active)
same,growth inhibition,[11]; at 100.0 µM,93% (active)
same,growth inhibition,[12]; at 1.2 µM,-15%
same,growth inhibition,[12]; at 3.7 µM,-20%
same,growth inhibition,[12]; at 11.0 µM,-13%
same,growth inhibition,[12]; at 33.0 µM,28%
same,growth inhibition,[12]; at 100.0 µM,83% (active)
same,growth inhibition,[13]; at 1.2 µM,-4%
same,growth inhibition,[13]; at 3.7 µM,15%
same,growth inhibition,[13]; at 11.0 µM,5%
same,growth inhibition,[13]; at 33.0 µM,32%
same,growth inhibition,[13]; at 100.0 µM,71% (active)
same,growth inhibition,[14]; at 1.2 µM,-3%
same,growth inhibition,[14]; at 3.7 µM,14%
same,growth inhibition,[14]; at 11.0 µM,16%
same,growth inhibition,[14]; at 33.0 µM,48%
same,growth inhibition,[14]; at 100.0 µM,87% (active)
same,growth inhibition,[15]; [17],44%
same,growth inhibition,[15]; [18],99% (active)
same,growth inhibition,[15]; at 50.0 µM,43.5%
same,growth inhibition,[16]; at 1.2 µM,2%
same,growth inhibition,[16]; at 3.7 µM,6%
same,growth inhibition,[16]; at 11.0 µM,16%
same,growth inhibition,[16]; at 33.0 µM,18%
same,growth inhibition,[16]; at 100.0 µM,78% (active)

# Source: PubChem BioAssay (NCI)
